In PubChem BioAssay AID504834 (National Center for Advancing Translational Sciences (NCATS), 2011):
Where “and” joins values, the source holds several entries; their conditions need not be identical. Identical values can stand only once. Out of some 320,000 compounds screened, about 22,000 (6.9%) were called active. Another 27% or so got no clear call; they are omitted. For the sample, actives were picked, then their nearest neighbours and some compounds at random. Unmarked numbers belong to inactive results. The call rests on the fitted dose curve; in most records, active means well fitted inhibition curve with a large enough effect; inconclusive means small, poorly fitted or top-dose-only effect, or another doubt; inactive means no such curve, though single readings can be large or run the other way.

assay: Primary qHTS for delayed death inhibitors of the malarial parasite plastid, 96 hour incubation; conditions: P. falciparum luciferase reporter growth; series mostly up to 28.7 µM; activity change, negative = inhibition: at the top concentration
From the text: The goal of this screen is to discover new antimalarial compounds that act by inhibiting the development of the apicoplast in the malarial parasite Plasmodium falciparum. The biochemical processes that make this organelle essential for erythrocytic stage parasites are not well understood. However, antibiotics such as azithromycin and tetracycline, which target the apicoplast translational machinery, have a potent antimalarial effect.
We have developed a cell-based assay that measures parasite growth based on the expression of an integrated copy of a firefly luciferase reporter. To detect small molecules that cause this "delayed death" phenotype, erythrocytes infected with the luciferase-expressing parasites were incubated with compounds for either one or two generations, corresponding to 48 and 96 hours, respectively. Compounds that inhibit parasite growth in the second generation, but not the first, should be enriched in antimalarials that target the apicoplast. Growth inhibition is detected by a decrease in luciferase activity.
Assay Provider: David Fidock and Eric Ekland, Columbia University
Keywords: NIH Roadmap, MLPCN, MLI, MLSMR, qHTS, NCGC, qHTS, malaria, luciferase, viability
Four microliters of infected erythrocytes (2% hematocrit, 0.05% parasitemia final concentration) in culture medium were dispensed and the plates incubated for 96 hours at 37 C in 5% CO2. Two microliters of luciferase detection reagent was added and luminescence was detected by a ViewLux (PerkinElmer) reader.
On the % scale 0 is the no-effect control and ±100 the full control effect; potency means the concentration at half of the fitted maximal effect.

Row | SMILES | activity change, negative = inhibition | Potency
1 | CC(C)CN(C(=O)c1cccc(S(=O)(=O)N2CCCCC2)c1)C1CCS(=O)(=O)C1 (stereo not given) | 24.2% | –
2 | O=C(CSc1ccc(C(F)(F)F)cc1[N+](=O)[O-])NCCOc1ccccc1 | – | 13.1 µM (active)
3 | CCOC(=O)c1ccc(NC(=O)CCn2c(=O)oc3ccccc32)cc1 | 6.94% | –
4 | O=C(Nc1ccc(S(=O)(=O)Nc2nccs2)cc1)c1cccc(S(=O)(=O)N2CCOCC2)c1 | – | 11.7 µM (active)
5 | CCOc1cccc(NC(=O)C2CCCN(S(=O)(=O)c3ccc(OC)cc3)C2)c1 (stereo not given) | 2.89% | –
6 | O=C(c1cc(-c2ccncc2)nc2ccccc12)N1CCC2(CC1)OCCO2 | – | 4.15 µM (active)
7 | COc1ccc(CCNS(=O)(=O)c2cc3c(cc2C)NC(=O)CO3)cc1OC | 109% | –
8 | CCOC(=O)C1CCCN(C(=O)/C=C/c2ccc(OC)cc2)C1 (stereo not given) | 35.4% | –
9 | Cc1onc(-c2ccccc2)c1C(=O)N1CCN(S(=O)(=O)c2ccccc2C(F)(F)F)CC1 | 3.53% | –
10 | Cc1cc(OC(=O)c2ccc(OC(C)C)cc2)c([N+](=O)[O-])c(=O)[nH]1 | -13.8% | –
11 | O=S(=O)(Cc1noc(-c2ccc(OC(F)(F)F)cc2)n1)c1ccc(F)cc1 | -0.67% | –
12 | CN(C(=O)c1cccc(OC2CCN(S(=O)(=O)N(C)C)CC2)c1)C1CCOC1 (stereo not given) | 25.5% | –
13 | CCCCN(CCCC)CCC(O)c1cc2c(Cl)cc(Cl)cc2c2cc(C(F)(F)F)ccc12 (stereo not given) | – | 2.6 nM (active) and 2.9 nM (active)
14 | O=C(NCCCN1CCOCC1)c1ccccc1NS(=O)(=O)c1ccc(F)cc1 | 26.6% | –
15 | Cc1ccc(S(=O)(=O)NCCC(=O)NC2CCN(Cc3ccccc3)CC2)cc1 | -1.38% | –
16 | O=C(/C=C/c1ccc(OCc2c(F)cccc2Cl)cc1)N1CCOCC1 | – | 10.4 µM (active)
17 | CN(CC(=O)NCCc1ccccn1)S(=O)(=O)c1ccc(Cl)cc1 | 10% | –
18 | CSC1=N/C(=C\C=C\c2cccs2)C(=O)S1 | – | 5.22 µM (active)
19 | COc1cc(N2C(=O)CSC2=S)cc(OC)c1OC | 8.02% | –
20 | CCOC(=O)c1sc2nc(C)nc(SCC(N)=O)c2c1C | -7.55% | –
21 | CCc1nn(CCCC(=O)Nc2ccc(C)c(C)c2)c(=O)c2cc3occc3n12 | 0.0935% | –
22 | Cc1ccc2[nH]c(=O)c(-c3nc4c(C)cccn4c3NCc3ccco3)cc2c1 | 10.9% [at 5.75 µM] | –
23 | COc1ccccc1OC(=O)c1ccc(C)c(S(=O)(=O)N2CCOCC2)c1 | 26.4% | –
24 | Cc1ccc(C(=O)Nc2nc(N)n(-c3ccccc3)n2)cc1 | 40.9% | –
25 | Cc1cc(C(C)(C)C)n2nc(C)c(-c3ccccc3)c2n1 | -5.57% | –
26 | COc1ccc2c(C)cc3nnnn3c2c1 | 4.17% | –
27 | O=C1CCNCCN1[C@H](CO)Cc1ccccc1 | -16.3% | –
28 | Cc1c(Cl)c([N+](=O)[O-])nn1Cc1ccc(C(=O)N/N=C\c2cc(Cl)ccc2O)o1 | – | 3.7 µM (active)

Row | SMILES | activity change, negative = inhibition | Potency
29 | O=C(NCCS(=O)(=O)NCc1ccc(F)cc1)c1ccccc1 | 0.0784% | –
30 | Cc1ccc(-c2nn(-c3ccccc3)cc2C(=O)NC2CCC(O)CC2)cc1 (stereo not given) | 34.1% | –
31 | COc1ccc(C(=O)c2c(C)c(CCC#N)n3ccccc23)c(OC)c1 | -23.2% | –
32 | CCOC(=O)CNC(=O)N1c2ccccc2Sc2ccccc21 | 17.9% | –
33 | O=C(Nc1ccc(CN2CCOCC2)cc1)c1cc(Cl)ccc1Cl | 64.2% | –
34 | CC1CCCCC1NC(=O)/C(C#N)=C/C=C/c1ccccc1[N+](=O)[O-] (stereo not given) | – | 11.7 µM (active)
35 | NS(=O)(=O)c1ccc(CCNS(=O)(=O)c2cccc3cccnc23)cc1 | – | 1.17 µM (active)
36 | Cc1cc(C)cc(C(=O)NC(CC(N)=O)c2ccc(N3CCC(N4CCCCC4)CC3)c([N+](=O)[O-])c2)c1 (stereo not given) | 73.1% | –
37 | NC(=O)C1(C(N)=O)OC1c1ccc(Cl)cc1Cl (stereo not given) | 8.12% | –
38 | CCc1nnc(NC(=O)CSc2nc3c(c(=O)n2-c2ccccc2OC)SCC3)s1 | – | 8.28 µM (active)
39 | O=C1C2C3C=CC(C4CC34)C2C(=O)N1/N=C/c1ccc(-c2ccccc2[N+](=O)[O-])o1 (stereo not given) | – | 13.1 µM (active)
40 | Cc1cc(C)cc(N(CCC#N)C(=O)CN2C(=O)NC3(CCCC3)C2=O)c1 | 13.1% | –
41 | COc1ccc(S(=O)(=O)N2CCOCC2)c(C)c1C | 3.7% | –
42 | COc1cccc(Cn2cnc3c([N+](=O)[O-])c(C)c(C)cc32)c1 | -13.7% | –
43 | CC(C)c1c(C(=O)N/N=C/c2ccccc2C(=O)O)nnn1-c1nonc1N | 100% | –
44 | Cc1cc(C(=O)N/N=C\C(Br)=C\c2ccccc2)c(C)o1 | 11.7% | –
45 | Cc1cc(C)nc(N/N=C/c2ccncc2)n1 | -3.32% | –
46 | Cc1nc2nc(COc3ccccc3)[nH]n2c(=O)c1Cc1ccccc1 | 29% | –
47 | N#Cc1cccc(CSc2ncnc(N)n2)c1 | 2.96% | –
48 | COc1ccccc1C(=O)NCC(=O)NCCSc1ccc(Br)cc1 | -14.1% | –
49 | Nc1nnnn1/N=C/c1cccc(Br)c1 | -28.6% | –
50 | COc1ccccc1OCC(=O)Nc1ccccc1C(=O)NC1CC1 | 45.6% | –
51 | CN(C)S(=O)(=O)c1cccc(NC(=O)COC(=O)c2cc(=O)[nH]c(=O)[nH]2)c1 | 6.59% | –
52 | CCOC(=O)C1(CCOc2ccccc2)CCN(C(=O)c2cncs2)CC1 | – | 9.28 µM (active)
53 | COc1ccccc1Oc1ccc(N2CC(C(=O)OCC(=O)c3ccc(F)cc3)CC2=O)cc1 (stereo not given) | 12.8% | –
54 | COc1ccccc1C(=O)Nn1cnnc1 | -44.5% | –
55 | Cc1ccccc1OC(=O)Cn1c(C(F)(F)F)nc2ccccc21 | 42.4% | –
